{"source": "PubChem BioAssay (NCATS)", "note": "Results filed as inconclusive are left out. Values without a mark were called inactive. Calls of active or inactive are those of the source. Calls come from the whole dose curve; as a rule, active = well fitted curve in the direction sought with a large enough effect; inconclusive = small, poorly fitted or top-dose-only effect, or another doubt; inactive = no such curve, though single readings can be large; an effect the other way counts as inactive or inconclusive."}
{"assay": "Cell Viability - LYMP1-003 - Assay at 40 hr (AID 964); note: nearly all actives have a fitted effect of over 60% in size; note: potency is the fitted concentration of half-maximal effect; for activity change, negative = cytotoxic: % is set by controls: 0 for no effect and ±100 for the full control effect", "conditions": "LYMP1-003 lymphoblastoid viability; series mostly up to 92.2 µM; activity change, negative = cytotoxic: at the top concentration", "procedure,_shortened": "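LYMP1-003 human lymphoblastoid cells, 2500/well, preincubated 5 h at 37 C, then treated with compound for 40 h at 37 C. Intracellular ATP read by CellTiter-Glo luminescence after 30 min at room temperature; AC50 from Hill-equation fits.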", "units": {"activity change, negative = cytotoxic": "%"}}
{"compound": "CCCCOC(=O)c1ccc(O)cc1", "activity change, negative = cytotoxic": -9.24}
{"compound": "COc1ccccc1O", "Potency": "inactive"}
{"compound": "CCCCCCCCCCCCOS(=O)(=O)O", "Potency": "inactive"}
{"compound": "Cc1cc(CC(=O)O)n(C)c1C(=O)c1ccc(Cl)cc1", "activity change, negative = cytotoxic": -11.6}
{"compound": "NCCNCCNCCN", "activity change, negative = cytotoxic": -5.45}
{"compound": "Nc1ccc(S(=O)(=O)Nc2nccs2)cc1", "activity change, negative = cytotoxic": -3.41}
{"compound": "Cc1c(O)cccc1C(=O)N[C@@H](CSc1ccccc1)[C@H](O)CN1C[C@H]2CCCC[C@H]2C[C@H]1C(=O)NC(C)(C)C", "Potency": "39.8 µM (active)"}
{"compound": "CC12CCC(CC1)C(C)(C)O2", "activity change, negative = cytotoxic": -0.695}
{"compound": "Oc1cccc(O)c1", "activity change, negative = cytotoxic": -9.1}
{"compound": "NCCNCCNCCNCCN", "activity change, negative = cytotoxic": -10}
{"compound": "Cc1cc2nc3c(=O)[nH]c(=O)nc-3n(C[C@H](O)[C@H](O)[C@H](O)CO)c2cc1C", "activity change, negative = cytotoxic": -19.3}
{"compound": "O=C1O[C@H]([C@@H](O)CO)C(O)=C1O", "activity change, negative = cytotoxic": -8.42}
{"compound": "CC1(C)[C@@H]2CC[C@@]1(C)C(=O)C2", "activity change, negative = cytotoxic": 4.16}
{"compound": "O=C1c2c(O)cccc2Cc2cccc(O)c21", "activity change, negative = cytotoxic": 0.911}
{"compound": "[Cl][In]([Cl])[Cl]", "activity change, negative = cytotoxic": -5.2}
{"compound": "C[C@]12C[C@H](O)[C@H]3[C@@H](CCC4=CC(=O)CC[C@@]43C)[C@@H]1CC[C@@H]2C(=O)CO", "activity change, negative = cytotoxic": -7.82}
{"assay": "Cell Viability - LYMP2-003 (AID 965);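 note: cells exposed to compounds for 24 h before reading; 0% = DMSO only and full effect = 92 µM tetraoctylammonium bromide; nearly all actives have a fitted effect of over 50% in size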", "conditions": "LYMP2-003 lymphoblastoid cell viability; series mostly up to 92.2 µM; activity change, negative = cytotoxicity: at the top concentration", "procedure,_shortened": "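CellTiter-Glo luminescence (cellular ATP) after 24 h compound exposure at 37 C in complete medium; 2500 cells/well, 5 h settling beforehand. Concentration-response fitted to standard Hill equation for AC50. Tetraoctylammonium bromide served as positive control.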", "units": {"activity change, negative = cytotoxicity": "%"}}
{"compound": "CCCCOC(=O)c1ccc(O)cc1", "activity change, negative = cytotoxicity": 2.23}
{"compound": "COc1ccccc1O", "outcome": "inactive"}
{"compound": "CCCCCCCCCCCCOS(=O)(=O)O", "outcome": "inactive"}
{"compound": "CN(C)CCC=C1c2ccccc2CCc2ccccc21", "activity change, negative = cytotoxicity": -26.6}
{"compound": "Cc1cc(CC(=O)O)n(C)c1C(=O)c1ccc(Cl)cc1", "activity change, negative = cytotoxicity": -8.5}
{"compound": "NCCNCCNCCN", "activity change, negative = cytotoxicity": 6.36}
{"compound": "NC(=O)c1ncn([C@@H]2O[C@H](CO)[C@@H](O)[C@H]2O)n1", "activity change, negative = cytotoxicity": -15.1}
{"compound": "Nc1ccc(S(=O)(=O)Nc2nccs2)cc1", "activity change, negative = cytotoxicity": -0.88}
{"compound": "CC12CCC(CC1)C(C)(C)O2", "activity change, negative = cytotoxicity": 2.14}
{"compound": "Oc1cccc(O)c1", "activity change, negative = cytotoxicity": 2.38}
{"compound": "NCCNCCNCCNCCN", "activity change, negative = cytotoxicity": 14.8}
{"compound": "Cc1cc2nc3c(=O)[nH]c(=O)nc-3n(C[C@H](O)[C@H](O)[C@H](O)CO)c2cc1C", "activity change, negative = cytotoxicity": 13.8}
{"compound": "O=C1O[C@H]([C@@H](O)CO)C(O)=C1O", "activity change, negative = cytotoxicity": 0.344}
{"compound": "CC1(C)[C@@H]2CC[C@@]1(C)C(=O)C2", "activity change, negative = cytotoxicity": 24.1}
{"compound": "O=C1c2c(O)cccc2Cc2cccc(O)c21", "activity change, negative = cytotoxicity": 3.22}
{"compound": "[Cl][In]([Cl])[Cl]", "activity change, negative = cytotoxicity": 11.9}
{"compound": "C[C@]12C[C@H](O)[C@H]3[C@@H](CCC4=CC(=O)CC[C@@]43C)[C@@H]1CC[C@@H]2C(=O)CO", "activity change, negative = cytotoxicity": -11.6}
{"assay": "Cell Viability - LYMP2-004 (AID 966);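 note: plate controls were DMSO only for no effect and tetraoctylammonium bromide control for full effect; nearly all actives have a fitted effect of over 65% in size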", "conditions": "LYMP2-004 lymphoblastoid cell viability, qHTS; series mostly up to 92.2 µM; activity change, negative = cytotoxicity: at the top concentration", "procedure,_shortened": "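Lymphoblastoid LYMP2-004 cells, 2500 per well, were preincubated for 5 hr and then treated with compound for 24 h at 37 C in complete medium. Viability was read as cellular ATP by CellTiter-Glo luminescence, and AC50 values were taken from Hill fits to concentration-response data.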", "units": {"activity change, negative = cytotoxicity": "%"}}
{"compound": "CCCCOC(=O)c1ccc(O)cc1", "activity change, negative = cytotoxicity": 12.1}
{"compound": "COc1ccccc1O", "outcome": "inactive"}
{"compound": "CCCCCCCCCCCCOS(=O)(=O)O", "activity change, negative = cytotoxicity": 2.14}
{"compound": "NC(=O)N/N=C/c1ccc([N+](=O)[O-])o1", "activity change, negative = cytotoxicity": -23.2}
{"compound": "Cc1cc(CC(=O)O)n(C)c1C(=O)c1ccc(Cl)cc1", "activity change, negative = cytotoxicity": 16.3}
{"compound": "NCCNCCNCCN", "activity change, negative = cytotoxicity": 16.7}
{"compound": "NC(=O)c1ncn([C@@H]2O[C@H](CO)[C@@H](O)[C@H]2O)n1", "activity change, negative = cytotoxicity": -22.3}
{"compound": "Nc1ccc(S(=O)(=O)Nc2nccs2)cc1", "activity change, negative = cytotoxicity": 11.9}
{"compound": "NCCNCCNCCNCCN", "activity change, negative = cytotoxicity": 0.918}
{"compound": "Cc1cc2nc3c(=O)[nH]c(=O)nc-3n(C[C@H](O)[C@H](O)[C@H](O)CO)c2cc1C", "activity change, negative = cytotoxicity": 2.79}
{"compound": "O=C1O[C@H]([C@@H](O)CO)C(O)=C1O", "activity change, negative = cytotoxicity": -2.52}
{"compound": "CC1(C)[C@@H]2CC[C@@]1(C)C(=O)C2", "activity change, negative = cytotoxicity": 14.3}
{"compound": "O=C1c2c(O)cccc2Cc2cccc(O)c21", "activity change, negative = cytotoxicity": -22.3}
{"compound": "[Cl][In]([Cl])[Cl]", "activity change, negative = cytotoxicity": 11.6}
{"compound": "C[C@]12C[C@H](O)[C@H]3[C@@H](CCC4=CC(=O)CC[C@@]43C)[C@@H]1CC[C@@H]2C(=O)CO", "activity change, negative = cytotoxicity": -4.77}
{"assay": "Cell Viability - LYMP2-005 (AID 967);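 note: plate controls were DMSO only for no effect and 92 µM tetraoctylammonium bromide control for full effect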", "conditions": "LYMP2-005 lymphoblastoid cell viability; series mostly up to 92.2 µM; activity change, negative = viability loss: at the top concentration", "procedure,_shortened": "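Steps: seed 2500 LYMP2-005 cells/well, incubate 5 h at 37 C, add compound, incubate 24 h at 37 C, add CellTiter-Glo, wait 30 min at RT, read luminescence. Concentration-response data fitted to Hill equation for AC50.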", "units": {"activity change, negative = viability loss": "%"}}
{"compound": "CCCCOC(=O)c1ccc(O)cc1", "activity change, negative = viability loss": 4.6}
{"compound": "COc1ccccc1O", "outcome": "inactive"}
{"compound": "CCCCCCCCCCCCOS(=O)(=O)O", "outcome": "inactive"}
{"compound": "NC(=O)N/N=C/c1ccc([N+](=O)[O-])o1", "activity change, negative = viability loss": -14.2}
{"compound": "Cc1cc(CC(=O)O)n(C)c1C(=O)c1ccc(Cl)cc1", "activity change, negative = viability loss": -29}
{"compound": "NCCNCCNCCN", "activity change, negative = viability loss": 13.7}
{"compound": "NC(=O)c1ncn([C@@H]2O[C@H](CO)[C@@H](O)[C@H]2O)n1", "activity change, negative = viability loss": -21.6}
{"compound": "Nc1ccc(S(=O)(=O)Nc2nccs2)cc1", "activity change, negative = viability loss": -23.1}
{"compound": "CC12CCC(CC1)C(C)(C)O2", "activity change, negative = viability loss": 15.1}
{"compound": "Oc1cccc(O)c1", "activity change, negative = viability loss": -44.4}
{"compound": "NCCNCCNCCNCCN", "activity change, negative = viability loss": 2.73}
{"compound": "Cc1cc2nc3c(=O)[nH]c(=O)nc-3n(C[C@H](O)[C@H](O)[C@H](O)CO)c2cc1C", "activity change, negative = viability loss": 9.19}
{"compound": "O=C1O[C@H]([C@@H](O)CO)C(O)=C1O", "activity change, negative = viability loss": -10.9}
{"compound": "[Cl][In]([Cl])[Cl]", "activity change, negative = viability loss": 10.6}
{"compound": "C[C@]12C[C@H](O)[C@H]3[C@@H](CCC4=CC(=O)CC[C@@]43C)[C@@H]1CC[C@@H]2C(=O)CO", "activity change, negative = viability loss": -19.6}
{"assay": "Cell Viability - LYMP2-009 (AID 968); note: nearly all actives have a fitted effect of over 55% in size; note: potency is the fitted concentration of half-maximal effect;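 for activity change, negative = viability loss: 0% = DMSO alone and the full-kill end = tetraoctylammonium bromide at 92 µM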", "conditions": "LYMP2-009 lymphoblastoid cell viability; series mostly up to 92.2 µM; activity change, negative = viability loss: at the top concentration", "units": {"activity change, negative = viability loss": "%"}}
{"compound": "CCCCOC(=O)c1ccc(O)cc1", "activity change, negative = viability loss": -6.36}
{"compound": "COc1ccccc1O", "Potency": "inactive"}
{"compound": "CCCCCCCCCCCCOS(=O)(=O)O", "Potency": "inactive"}
{"compound": "Cc1cc(CC(=O)O)n(C)c1C(=O)c1ccc(Cl)cc1", "activity change, negative = viability loss": -6.23}
{"compound": "NCCNCCNCCN", "activity change, negative = viability loss": -19.4}
{"compound": "NC(=O)c1ncn([C@@H]2O[C@H](CO)[C@@H](O)[C@H]2O)n1", "activity change, negative = viability loss": -28.2}
{"compound": "Nc1ccc(S(=O)(=O)Nc2nccs2)cc1", "activity change, negative = viability loss": -9.5}
{"compound": "Cc1c(O)cccc1C(=O)N[C@@H](CSc1ccccc1)[C@H](O)CN1C[C@H]2CCCC[C@H]2C[C@H]1C(=O)NC(C)(C)C", "Potency": "50.1 µM (active)"}
{"compound": "CC12CCC(CC1)C(C)(C)O2", "activity change, negative = viability loss": -7.76}
{"compound": "Oc1cccc(O)c1", "activity change, negative = viability loss": -14.9}
{"compound": "NCCNCCNCCNCCN", "activity change, negative = viability loss": -11.1}
{"compound": "Cc1cc2nc3c(=O)[nH]c(=O)nc-3n(C[C@H](O)[C@H](O)[C@H](O)CO)c2cc1C", "activity change, negative = viability loss": -11.6}
{"compound": "O=C1O[C@H]([C@@H](O)CO)C(O)=C1O", "activity change, negative = viability loss": -11.9}
{"compound": "CC1(C)[C@@H]2CC[C@@]1(C)C(=O)C2", "activity change, negative = viability loss": -7.39}
{"compound": "O=C1c2c(O)cccc2Cc2cccc(O)c21", "activity change, negative = viability loss": -8.91}
{"compound": "[Cl][In]([Cl])[Cl]", "activity change, negative = viability loss": -3.14}
{"compound": "C[C@]12C[C@H](O)[C@H]3[C@@H](CCC4=CC(=O)CC[C@@]43C)[C@@H]1CC[C@@H]2C(=O)CO", "activity change, negative = viability loss": -10.7}
